This passage reports growth results from PubChem BioAssay (NCI).

Some test systems named below: NCI-H23 lung; NCI-H226 lung; NCI-H322M lung; HOP-62 NSCLC; NCI-H460 lung; HOP-92 NSCLC; NCI-H522 lung; A549/ATCC NSCLC; 786-0 renal; COLO 205 colon; DU-145 prostate; K-562 leukemia; MALME-3M melanoma; MDA-MB-231 breast; RXF 393 renal; SF-268 CNS; SF-295 CNS; SF-539 CNS; UACC-257 melanoma; M14 melanoma.
Experiment in all cases: NCI-60 one-dose screen, 48 h (100 = growth as untreated, 0 = no growth, -100 = all killed)
Conditions in all cases: 10 µM unless noted

About 83,000 compounds went through this panel and 20% of them were active in at least one assay; those are over-represented in the sample as a whole.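 Results are percent growth after 48 hours of single-concentration exposure. 100 means growth as in untreated cells, lower positive values show inhibition; negative values down to -100 show cell death.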 A number with no mark means an inactive call. Active and inactive are the calls of the source. Rule for the calls: active = growth percent below 10; inactive = the rest.

In the case of `COC(=O)c1ccc2cc(OC)c(OC)cc2c1`, the growth was 102% in the assay on NCI-H23 lung; 97.6% in the assay on NCI-H226 lung; 108% in the assay on NCI-H322M lung; 107% in the assay on HOP-62 NSCLC; 108% in the assay on NCI-H460 lung; 94.4% in the assay on HOP-92 NSCLC. Moreover, the growth in the assay with NCI-H522 lung was 98.9%; in the assay on A549/ATCC NSCLC it was 77.4%; in the assay on 786-0 renal, 91.9%; in the assay on COLO 205 colon, 122%; with DU-145 prostate, 116%; in the assay on K-562 leukemia it was 115%. Moreover, the growth in the assay with MALME-3M melanoma is 117%; with MDA-MB-231 breast, 127%; with RXF 393 renal it was 97%; in the assay on SF-268 CNS, 114%; with SF-295 CNS it was 70.4%; in the assay on SF-539 CNS it was 116%. Moreover, the growth in the assay on UACC-257 melanoma was 103%; in the assay on M14 melanoma, 110%.

As for `O=c1oc2c(cc1-c1ccccc1)c[n+]([O-])c1ccccc21`, the growth in the assay on NCI-H23 lung was 101%; in the assay with NCI-H226 lung it was 93.5%; in the assay with NCI-H322M lung, 104%; with HOP-62 NSCLC, 99.2%; in the assay on NCI-H460 lung, 98%; with HOP-92 NSCLC it was 86.4%. Also, the growth in the assay on NCI-H522 lung was 98.9%; in the assay with A549/ATCC NSCLC, 98%; in the assay on 786-0 renal it was 90.3%; with COLO 205 colon, 102%; with DU-145 prostate, 103%; with K-562 leukemia it was 92.6%. Further, the growth in the assay on MALME-3M melanoma was 97.7%; with MDA-MB-231 breast it was 91.8%; in the assay on RXF 393 renal, 94.6%; in the assay with SF-268 CNS, 107%; in the assay with SF-295 CNS, 101%; in the assay on SF-539 CNS, 101%. Further, the growth is 100% in the assay on UACC-257 melanoma and 103% with M14 melanoma.

`CCN(CC)CCOc1ccc(/C(=C(\C)Cc2ccc(OC)cc2)c2ccc(OC(=O)NCc3ccccc3)cc2)cc1`: the growth is 88.4% in the assay on NCI-H23 lung; 86.9% in the assay with NCI-H226 lung; 80.4% with NCI-H322M lung; 79.7% with HOP-62 NSCLC; 1.28% (active) in the assay on NCI-H460 lung; 59% in the assay with HOP-92 NSCLC. The growth with NCI-H522 lung was 69.7%; in the assay with A549/ATCC NSCLC, 48.1%; in the assay with 786-0 renal, 56.7%; in the assay with COLO 205 colon it was -56.1% (active); in the assay on DU-145 prostate, 78.9%; in the assay with K-562 leukemia it was -51% (active). Also, the growth in the assay with MALME-3M melanoma was 26.1%; in the assay on MDA-MB-231 breast, 76.3%; in the assay with RXF 393 renal it was 59.7%; in the assay on SF-268 CNS, 73.7%; with SF-295 CNS, 59.4%; with SF-539 CNS it was 65.6%. In addition, the growth in the assay with UACC-257 melanoma is 38.2%; with M14 melanoma, -61.5% (active).

For `COc1cc2c(c(OC)c1OC)C(=O)CC(c1cccc(C(=O)Nc3ccc(C#N)cc3)c1)O2` (stereo not given), the growth was 78.7% with NCI-H23 lung; 46.9% with NCI-H226 lung; 90.8% in the assay with NCI-H322M lung; 91.5% in the assay on HOP-62 NSCLC; 89.3% in the assay on NCI-H460 lung; 64.6% in the assay on HOP-92 NSCLC. For the same compound, the growth was 46.8% in the assay on NCI-H522 lung; 87.4% in the assay on A549/ATCC NSCLC; 90.4% in the assay on 786-0 renal; 85.8% in the assay on COLO 205 colon; 88% in the assay on DU-145 prostate; 42.2% with K-562 leukemia. The growth in the assay with MALME-3M melanoma is 96.9%; in the assay with MDA-MB-231 breast, 73.5%; with RXF 393 renal, 99.7%; in the assay on SF-268 CNS, 88.9%; in the assay with SF-295 CNS it was 77%; in the assay with SF-539 CNS, 93%. In addition, the growth in the assay on UACC-257 melanoma was 82.4%; with M14 melanoma it was 72.1%.

For `Nc1nc2ccccc2c2c(=O)c3cc(Cl)ccc3sc12`, the growth with NCI-H23 lung is 87.5%; with NCI-H226 lung, 92.7%; with NCI-H322M lung, 91.8%; in the assay with HOP-62 NSCLC, 89.7%; in the assay with NCI-H460 lung it was 86.2%; with HOP-92 NSCLC it was 81.3%. In addition, the growth with NCI-H522 lung is 93.4%; in the assay with A549/ATCC NSCLC it was 93.9%; with 786-0 renal, 98.5%; in the assay with COLO 205 colon it was 114%; in the assay on DU-145 prostate, 14.6%; in the assay on K-562 leukemia, 96.1%. Moreover, the growth in the assay with MALME-3M melanoma is 108%; with MDA-MB-231 breast, 84.7%; in the assay on RXF 393 renal, 108%; with SF-268 CNS, 13%; in the assay on SF-295 CNS it was 96.2%; with SF-539 CNS, 95.5%. Further, the figures for the growth with UACC-257 melanoma and with M14 melanoma were 99.1% and 105%, respectively.

As for `O=C(Oc1ccc2c(c1)sc1nc(-c3ccccc3)[nH]c(=O)c12)C(F)(F)F`, the growth in the assay with NCI-H23 lung is 52.8%; in the assay with NCI-H226 lung, 58.3%; in the assay with NCI-H322M lung it was 56.3%; with HOP-62 NSCLC it was 39.3%; with NCI-H460 lung it was 13%; in the assay with HOP-92 NSCLC it was 54.1%. Also, the growth in the assay on NCI-H522 lung was 25.1%; with A549/ATCC NSCLC it was 28.3%; in the assay with 786-0 renal it was 51%; with COLO 205 colon it was 88.3%; with DU-145 prostate, 44.2%; with K-562 leukemia it was 15.3%. Besides, the growth with MALME-3M melanoma was 33.3%; in the assay with MDA-MB-231 breast it was 61.4%; in the assay on RXF 393 renal it was 43.8%; in the assay on SF-268 CNS, 44%; with SF-295 CNS it was 51.9%; with SF-539 CNS, 27.9%. Also, the growth in the assay on UACC-257 melanoma is 49.1%; in the assay with M14 melanoma, 4.5% (active).

Turning to `CCOC(=O)c1nnn(-c2no[n+]([O-])c2-c2ccc(OC)cc2)c1COc1cccc2cccnc12`, the growth was 31.6% in the assay with NCI-H23 lung; 8.91% (active) with NCI-H226 lung; 98.8% in the assay with NCI-H322M lung; 30.6% in the assay with HOP-62 NSCLC; 8.47% (active) with NCI-H460 lung; 17.6% in the assay on HOP-92 NSCLC. Also, the growth with NCI-H522 lung is -52.7% (active); in the assay on A549/ATCC NSCLC, 71.9%; in the assay with 786-0 renal, 25.8%; in the assay with COLO 205 colon it was -25% (active); in the assay on DU-145 prostate, 11.8%; with K-562 leukemia it was 11.9%. The growth with MALME-3M melanoma was 68.6%; in the assay with MDA-MB-231 breast, 17%; with RXF 393 renal, 22.5%; with SF-268 CNS, 21.8%; in the assay with SF-295 CNS it was 33.4%; in the assay with SF-539 CNS, -3.16% (active). The values for the growth with UACC-257 melanoma and in the assay with M14 melanoma were 59.1% and 12.4%, respectively.

Consider `Cc1ccc2c(c1)nc(C)n2-c1ncnc2c1CC(C)c1cc(O)ccc1N2C` (stereo not given), for which the growth in the assay with NCI-H23 lung is 65.7%; with NCI-H226 lung, 74.1%; in the assay with NCI-H322M lung, 64%; in the assay on HOP-62 NSCLC, 37.8%; in the assay with NCI-H460 lung, 19.7%; in the assay with HOP-92 NSCLC, 24.7%. For the same compound, the growth with NCI-H522 lung is 23.6%; in the assay with A549/ATCC NSCLC, 31%; with 786-0 renal, 33.4%; in the assay on COLO 205 colon it was 98.5%; with DU-145 prostate, 42.1%; in the assay on K-562 leukemia, 14.8%. In addition, the growth with MALME-3M melanoma is 48.9%; in the assay with MDA-MB-231 breast, 50.8%; in the assay with RXF 393 renal, 10.7%; in the assay on SF-268 CNS, 44.1%; in the assay on SF-295 CNS it was 11.1%; with SF-539 CNS, 28.7%. The growth with UACC-257 melanoma was 17.9%; in the assay on M14 melanoma, 15%.
